# According to PubChem BioAssay AID588342 (National Center for Advancing Translational Sciences (NCATS), 2011):
# The whole screen tested about 360,000 compounds, of which about 25,000 (6.9%) were called active. Another 9% or so got no clear call; they are omitted. The full list was thinned out, with actives kept by preference. A number with no mark means an inactive call. Calls come from the whole dose curve; as a rule, active = well fitted inhibition curve with a large enough effect; inconclusive = small, poorly fitted or top-dose-only effect; inactive = flat fitted curve, though single readings scatter.
# Target: Luciferin 4-monooxygenase (Photinus pyralis) (UniProt P08659)
# Assay: qHTS profiling assay for firefly luciferase inhibitor/activator using purifed enzyme and Km concentrations of substrates (counterscreen for miR-21 project); note: nearly all actives have a fitted effect of over 55% in size;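 for activity change, negative = inhibition: plate controls were vehicle for no effect and reference inhibitor for full effect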
# Conditions: purified FLuc, luminescence inhibition; series mostly up to 57.5 µM; activity change, negative = inhibition: at the top concentration
# Description: MLPCN Grant: 1 R21 NS059478-01 (miR-21 grant) Assay Provider: NCGC NCGC Assay Overview: Firefly (Photinus pyralis) luciferase is one of the most commonly used transcriptional reporters for a number of reasons. It is considered one of the more dynamically responsive reporters -that is, responsive to changes in reporter transcription - as it requires no post-translational modifications and is enzymatically active directly after protein synthesis (Wood, 1998). Additionally, the half-life of the luciferase protein is short relative to other reporter-gene products (Wood, 1995). Whereas reporters with long half-lives potentially allow for increased signal due to accumulation of reporter-gene product, once accumulated in the cell, dynamic changes in reporter-gene expression may be difficult to detect(Fan and Wood, 2007; Almond et al., 2004). It has been shown that wild-type P. pyralis luciferase has a half-life of approximately […] hours in mammalian cells (Thompson et al., 1991). Firefly luciferase reporter-gene assays are also generally considered one of the most sensitive assay types (Wood, 1995; Wood, 1998). Although light produced in a bioluminescence reaction is of lower intensity than that produced during fluorescence emission, this is offset by little to no background light inherent to luminescent assays. Thus the luciferase reporter can be expressed at much lower levels than fluorescent proteins while still providing robust signal. # However, it was initially observed, in 1991, by Thompson et al., that compounds that resemble the substrates of firefly luciferase (FLuc) can act as competitive inhibitors of the enzyme, and that these compounds, upon interaction with luciferase in the cell, can actually stabilize the protein and increase its half-life. Accumulated intracellular FLuc protein can be measured as an increase in luminescence signal, upon addition of detection reagents (which contain high concentrations of FLuc substrates) commonly used in high-throughput screening. In cell-based reporter gene assays that use FLuc as the reporter gene to quantitate the potential influence of a given compound against the target biology, this apparent increase in luminescence can mistakenly be interpreted as identification of a compound that is active against the target of interest. This is the case for the miR-21 FLuc reporter gene assay used to identify inhibitors of the miR-21 pathway (PubChem AID 2289) - compounds of interest will inhibit miR-21 biogenesis/expression or activity, and are identified by causing an increase in luminescence, due to increased FLuc translation. However, FLuc inhibitory compounds that stabilize the FLuc protein will give an identical read-out, making it difficult to distinguish compounds that are active against the target from those active against FLuc. Previous profiling work to determine the prevalence of compounds that affect FLuc enzymatic activity (PubChem AID 411) identified that ~3% of the MLSMR library (then at ~72K) inhibited FLuc. […] Since the MLSMR had grown to ~350K compounds, and since it was expected that a significant percentage of compounds found active in the miR-21 FLuc assay would be FLuc inhibitors, the library was screened for activity against FLuc using a biochemical assay of purified FLuc and KM concentrations of FLuc substrates (D-luciferin and ATP).
# NCGC Assay Protocol Summary: Reagents: 50mM Tris acetate, pH 7.5; 10mM Mg acetate; 10uM D-luciferin (Sigma #L9504); 10uM ATP; 0.01% Tween-20; 0.05% BSA; 10nM P. pyralis luciferase (Sigma #L9506) Control compounds used were two known firefly luciferase inhibitors (compounds (2) and (5) in Auld et al., 2010), and DMSO. […]
# Sequence of Luciferin 4-monooxygenase (Photinus pyralis) (P08659 whole entry, looked up): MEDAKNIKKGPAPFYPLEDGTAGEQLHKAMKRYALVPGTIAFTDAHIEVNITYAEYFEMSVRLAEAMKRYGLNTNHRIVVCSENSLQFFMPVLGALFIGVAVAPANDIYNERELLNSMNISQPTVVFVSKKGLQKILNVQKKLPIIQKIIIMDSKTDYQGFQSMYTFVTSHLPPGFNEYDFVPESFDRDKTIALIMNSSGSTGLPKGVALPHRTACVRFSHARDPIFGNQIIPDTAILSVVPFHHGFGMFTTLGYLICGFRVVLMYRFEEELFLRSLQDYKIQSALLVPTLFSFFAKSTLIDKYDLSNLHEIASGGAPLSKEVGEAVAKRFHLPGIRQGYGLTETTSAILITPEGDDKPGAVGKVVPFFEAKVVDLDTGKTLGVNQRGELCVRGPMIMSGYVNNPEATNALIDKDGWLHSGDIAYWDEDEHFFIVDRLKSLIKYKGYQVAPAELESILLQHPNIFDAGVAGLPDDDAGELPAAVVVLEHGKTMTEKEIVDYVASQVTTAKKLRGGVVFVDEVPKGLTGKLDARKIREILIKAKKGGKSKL
SMILES,"activity change, negative = inhibition",Potency
COc1ccc(-n2ccn(CC(=O)Nc3ccc(C)c(C)c3)c(=O)c2=O)cc1OC,-7.6%,–
CCOc1ccc(S(=O)(=O)Nc2nccs2)cc1,-0.677%,–
O=C(Nc1ccc(N2CCN(C(=O)C3CC3)CC2)cc1)c1cccs1,-13.9%,–
Cc1cccc(C)c1NC(=O)CNC(=O)c1ccc2c(c1)OCCO2,-2.86%,–
CCOC(=O)c1sc(/N=C/C2=C(O)CC(C)(C)CC2=O)c(C(=O)OCC)c1C,–,19 µM (active)
COc1ccc2nc(SCc3ccccc3)nc(C)c2c1,–,2.69 µM (active)
Cc1ccc2c(c1)N(CC(=O)NCC1CCCO1)C(=O)CO2 (stereo not drawn),0.178%,–
CC1CCCN(Cc2c(O)ccc3c(=O)c(Oc4ccc(C(C)(C)C)cc4)c(C(F)(F)F)oc23)C1 (stereo not drawn),-0.574%,–
COc1cccc(N2CCN(CC(=O)Nc3ccnn3C3CCCC3)CC2)c1,3.51%,–
Cc1cc(NC(=O)CSc2ncc(C(=O)Nc3ccc(Cl)cc3)c(=O)n2C)no1,-5.36%,–
CN1CCN(C(=O)/C(=C\c2ccc3c(c2)OCO3)NC(=O)c2cccs2)CC1,0.0977%,–
COc1ccc(CCC(C)N2CCc3ccccc3C2)cc1 (stereo not drawn),-0.635%,–
O=C(Nc1c(C(=O)N2CCN(c3ccc(F)cc3)CC2)oc2ccccc12)c1ccco1,-7.89%,–
COc1ccccc1CNC(=O)CCn1c(=O)c2ccccc2n(CC(=O)Nc2cccc(Cl)c2)c1=O,-0.523%,–
Cn1c2c(c(=O)n(C)c1=O)C(c1cccc([N+](=O)[O-])c1)Nc1ccccc1O2 (stereo not drawn),9.28%,–
O=C(Nc1ccccc1Cl)O/N=C(/c1ccccc1)c1ccccn1,-8.09%,–
O=C(C1CCC(Cn2c(=O)c3sccc3n(Cc3ccccc3F)c2=O)CC1)N1CCCCC1 (stereo not drawn),-10.1%,–
COc1cc(CN(C(=O)c2ccccc2Br)c2ccccn2)cc(OC)c1OC,7.3%,–
COc1cc(OC)c(N2CC(C(=O)Nc3cc(Cl)ccc3N3CCOCC3)CC2=O)cc1Cl (stereo not drawn),-1.25%,–
NC(=O)C1CCN(C(=O)c2cccc(NC(=O)c3nsc4ccccc34)c2)CC1,–,12 µM (active)
Cc1ccc2cc3cc(C(=O)N4CCCCCC4)oc3nc2c1,–,2.69 µM (active)
COc1ccc(CNC(=O)COc2ccccc2C(=O)c2cnn(-c3ccccc3)c2)cc1OC,–,5.36 µM (active)
N/C(=N\OC(=O)c1cc(-c2ccccc2)nc2ccccc12)c1ccncc1,–,21.3 µM (active)
CC1(c2ccc(Cl)cc2)NC(=O)N(CC(=O)c2ccc3c(c2)OCO3)C1=O (stereo not drawn),-20.5%,–
Cc1ccc(N2C(=O)CC(NCc3ccc4c(c3)OCO4)C2=O)cc1Cl (stereo not drawn),-13.1%,–
Cc1cnc(NC(=O)CSc2nnc(C)s2)s1,1.36%,–
COc1cccc(N(CC(=O)NC2CCCC2)C(=O)Cn2nnc(-c3ccc(C)o3)n2)c1,6.13%,–

SMILES,"activity change, negative = inhibition",Potency
Clc1ccc(COn2c(-c3ccc(Cl)cc3Cl)nc3ncccc32)cc1,-2.6%,–
CCN(CC)S(=O)(=O)c1ccc2c(c1)nc(CN(C)C(=O)Nc1ccc(Cl)cc1)n2C,-19.2%,–
Cc1c(CCOC(=O)CC23CC4CC(CC(C)(C4)C2)C3)sc[n+]1Cc1ccc([N+](=O)[O-])cc1,5.92%,–
Cc1cccc(C(=O)NNC(=O)CSc2nnc(C(C)C)n2C)c1,0.258%,–
Cn1cc(CCC(=O)NCc2ccc3c(c2)OCO3)c2ccccc21,-3.15%,–
CCN(CC(=O)NCCc1ccccc1)S(=O)(=O)c1ccc(C)cc1,0.229%,–
COc1ccc(N2CCN(S(=O)(=O)CCNC(=O)C(c3ccccc3)c3ccccc3)CC2)cc1,7.73%,–
COCc1nnc(NC(=O)c2ccc3c(c2)OCO3)s1,–,23.9 µM (active)
COc1ccc(NC(=O)c2ccccc2CC[N+](=O)[O-])cc1,1.33%,–
COc1ccc(NC(=S)NC2CCS(=O)(=O)C2)cc1 (stereo not drawn),3.48%,–
COc1ccccc1-c1cc(C(F)(F)F)nc(S(=O)(=O)CCCC(=O)Nc2cc(C)ccc2O)n1,2.47%,–
COc1ccc2c(Sc3ccc(C)cc3)c(C(=O)NC(C)c3ccccc3)[nH]c2c1 (stereo not drawn),3.3%,–
CC(C)C(=O)OCC(=O)Nc1ccc2c(c1)CCC2,–,19 µM (active)
O=C(Nc1ccc(N2CCOCC2)c(Cl)c1)c1ccc(S(=O)(=O)N2CCOCC2)cc1,2.53%,–
CC(=O)Oc1cccc(C(=O)Nc2ccccc2NC(=O)c2cccc(OC(C)=O)c2)c1,-0.563%,–
CCc1ccc(CNC(=O)CCc2nc(-c3cccs3)no2)cc1,1.93%,–
CC(=O)c1cc2c(cc1N)OCO2,3.19%,–
O=C1NC(c2ccc(-c3ccccc3[N+](=O)[O-])o2)C(C(=O)c2ccc(Cl)cc2)C(O)(C(F)(F)F)N1 (stereo not drawn),3.67%,–
CCOc1ccccc1C(=O)NCC(c1ccc(N(C)C)cc1)N1CCCC1 (stereo not drawn),5.38%,–
CCC(=O)Nc1ccccc1-c1nc2ccccc2n(CC(=O)Nc2ccc(C)c(C)c2)c1=O,-0.959%,–
CCCCC/C=C/C1=CC(=O)C[C@H](c2ccc(Cl)cc2)C1,-0.231%,–
O=C(Cn1nnc2ccccc2c1=O)Nc1cc(C(F)(F)F)ccc1N1CCOCC1,-0.915%,–
O=C(Nc1ccccc1C(=O)O)c1cc(S(=O)(=O)N2CCCCC2)cs1,–,23.9 µM (active)
O=C(CN1CCCCCC1)Nc1ccc(Cl)cc1F,-8.38%,–
O=C(CSc1ccc(-c2ccco2)nn1)NCc1ccc2c(c1)OCO2,-18%,–
COc1ccc(C(=O)NC(=S)Nc2ccc(Cl)cn2)cc1OC,-5.46%,–
